# Screening data deposited in PubChem BioAssay by Fisher Drug Discovery Resource Center.
# hcGAS inh = human cGAS inhibition. AID 1259398. recombinant h-cGAS, ATP depletion, Kinase-Glo luminescence. Q8N884. inhibition, % at 12.5 µM. 290,000 compounds, 0.081% hits;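 note: 0% = vehicle reaction and 100% = reaction without DNA for no activity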
# Target sequence (Q8N884 whole entry, looked up): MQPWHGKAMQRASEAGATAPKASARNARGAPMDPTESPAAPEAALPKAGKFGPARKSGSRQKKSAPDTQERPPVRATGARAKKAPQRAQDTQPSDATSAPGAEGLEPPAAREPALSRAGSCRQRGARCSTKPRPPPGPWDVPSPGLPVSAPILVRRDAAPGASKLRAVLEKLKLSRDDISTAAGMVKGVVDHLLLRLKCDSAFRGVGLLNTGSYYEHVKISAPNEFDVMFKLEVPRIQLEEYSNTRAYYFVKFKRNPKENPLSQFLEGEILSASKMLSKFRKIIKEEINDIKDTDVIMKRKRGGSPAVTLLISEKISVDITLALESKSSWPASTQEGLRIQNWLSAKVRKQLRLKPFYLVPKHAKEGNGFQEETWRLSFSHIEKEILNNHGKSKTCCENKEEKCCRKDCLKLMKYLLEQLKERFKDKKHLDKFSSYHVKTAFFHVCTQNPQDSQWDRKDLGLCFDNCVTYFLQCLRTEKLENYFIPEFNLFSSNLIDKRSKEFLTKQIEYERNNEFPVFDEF
# NPYLR7 agonist = mosquito NPYLR7 agonism; 270,000 compounds, 0.15% hits; HEK293T NPYLR7/Galpha15, GCaMP6s calcium fluorescence; activation, % at 10 µM; in the data active = activation above about 40%;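 note: 0% = vehicle and 100% = reference agonist at the receptor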
# mcGAS lum = blocks mouse cGAS activity. Q8C6L5. inhibition, % at 12.5 µM. recombinant cGAS, Kinase-Glo ATP depletion luminescence. AID 1259399. 160,000 compounds, 0.15% hits;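 note: 0% = negative control wells and 100% = reference inhibitor with no enzyme activity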
# Active calls of the source: *; / = not tested or not shown; ! = not confirmed by another sample. Rows were chosen to be rich in hits. Some 0.28% of all compounds tested hit in one or more screens of this group. Cut-off read from the data, not from the text of the source, unless noted: active = inhibition above about 40%; inactive = the rest.
SMILES,hcGAS inh,NPYLR7 agonist,mcGAS lum
CC(C)Oc1ccc(S(=O)(=O)N2CCCCC2)cc1NC(=O)CCl,-9.3,-10.7,/
O=c1cc(-c2cc(O)c(O)c(O)c2)oc2cc(O)cc(O)c12,21.9,21.9,/
N#CCSc1sc2c(O)cc(=O)[nH]c2c1C#N,2.5,1.9,59.7*
CN1C(=O)C(=Cc2ccc(O)cc2)SC1=S,4.2,17.5,/
COCCN(Cc1cccc(OC)c1)CC(O)COc1ccc(OC)cc1 (stereo unspecified),-1.2,11.3,-2.5
CC(C)=CCCC1=CC[C@H](C(=O)O)[C@H](C(=O)O)C1,-3.9,1.5,-5.1
CN1CCN(N=CC2C(=O)Nc3ccccc32)CC1 (stereo unspecified),3.7,-12.1,/
COc1cccc(-n2c(O)c(C=Nc3cc(OC)ccc3OC)c3ccccc3c2=O)c1,-2.7,51.8*,-5.9
O=C(CNC(=O)c1ccccc1)Nc1nc(CN2CCCCC2)cs1,-5.7,2.9,/
CCCCn1c(O)c(C=C2C=Nc3ccccc32)c(=O)[nH]c1=O,0.4,5.5,6.4
C=CCOCC(O)CN(Cc1ccc(F)cc1)Cc1cccc(OC)c1 (stereo unspecified),-9.8,22.4,-3.9
O=C(NCCSc1ccc(Cl)cc1)c1ccc2c(=O)n3c(nc2c1)CCC3,4.3,81.7*,/
CC(C)NC(=O)N(Cc1ccc(F)cc1F)CC1CC(c2ccc(Cl)cc2)=NO1 (stereo unspecified),-7.7,20.9,-8.8
CCc1nn(C(C)C(=O)NC)c(=O)c2cc3occc3n12 (stereo unspecified),-5.2,6.9,-3.8
COc1ccc(/C=C/C(=O)c2cc(O)ccc2O)cc1,2.3,-6.3,52.7*
COc1ccc(/C=C2/C(=O)NC(=O)N(C(C)(C)C)C2=O)cc1,-0.8,-16.1,-6.5
O=C(NCCCCN1CCOCC1)Nc1ccc(Cc2ccncc2)cc1,-5.8,0.4,-6.9
CCOc1ccc(C2=NC(=Cc3cc(OC)c4c(c3)OCCO4)C(=O)O2)cc1OCC,-6.0,2.1,/
O=C1OC(c2ccc(Cl)c([N+](=O)[O-])c2)=N/C1=C\c1cc2cc3c4c(c2oc1=O)CCCN4CCC3,-7.0,123.2*,-4.8
O=C1NC(=NC2CCCC2)SC1=Cc1cc([N+](=O)[O-])ccc1N1CCCC1,-4.8,-3.3,/
Cc1ccc(N2C(=O)NC(=O)/C(=C\c3cccs3)C2=O)cc1,-3.7,65.2*,-6.9
CCc1ccc(/C=C2\C(=O)NN(c3ccc(Cl)c(Cl)c3)C2=O)cc1,-8.2,5.7,14.7
COc1ccc(N2C(=O)/C(=C\c3ccc[nH]3)N(C)C2=S)c([N+](=O)[O-])c1,-3.8,45.6*,-8.3
CNc1nc2cnc(Nc3cc(OC)cc(C(F)(F)F)c3)cc2n1-c1ccccc1,3.1,-6.8,-2.8
Brc1c(Br)c(Br)c2n[nH]nc2c1Br,40.9*,3.8,84.3*
SMILES,hcGAS inh,NPYLR7 agonist,mcGAS lum
O=C(NCCC12CC3CC(CC(C3)C1)C2)c1ccc2c(=O)n3c(nc2c1)CCCCC3,2.8,6.1,/
CSc1ccc(C2CC(c3cccs3)=Nc3ncnn32)cc1 (stereo unspecified),-4.6,124.3*,/
Cc1[nH]n2c(=O)c(C#N)c(-c3ccccc3)nc2c1-c1ccccc1,53.7*,-5.3,/
O=C1NC(=S)S/C1=C\c1ccc(-c2ccccc2C(=O)O)o1,65.6*,14.9,82.7*
COc1ccc(C(=O)N2CCC3(CC2)CN(C2CCC2)CC3CO)cn1 (stereo unspecified),48.1*,/,-4.6
OC[C@H]1O[C@@H](n2cnc3c(NCc4ccco4)ncnc32)[C@H](O)[C@@H]1O,-1.8,6.7,-4.2
O=C(NCCN1CCCC1)c1cc2n(n1)CCN(Cc1ccccc1C(F)(F)F)C2=O,2.7,8.5,-2.5
O=c1c(O)c(-c2cc(O)c(O)c(O)c2)oc2cc(O)cc(O)c12,71.2*,-3.0,82.1*
Cc1ccc(S(=O)(=O)Nc2cc(Cl)ccc2F)cc1C,7.7,3.0,-1.6
CCN(CC)c1ccc2cc(C(N)=O)c(=NCc3ccccc3)oc2c1,1.1,-3.4,/
O=C(O)C1Nc2cc(Cl)cc(Cl)c2C2C=CCC12 (stereo unspecified),7.1,1.5,61.9*
COCCn1c(C)cn2c3c(=O)n(Cc4ccc(Cl)cc4)c(=O)n(C)c3nc12,-6.8,51.8*,-7.8
CC(C)CN(Cc1ccsc1)CC(O)COc1ccc(Cl)cc1 (stereo unspecified),-6.0,6.3,-4.1
CCN1C(=O)/C(=C\c2ccc(-c3ccccc3C(=O)O)o2)N(CC)C1=S,-7.4,-0.6,-7.7
CN(Cc1ccccc1)C(=O)COC(=O)c1cc(=O)c2ccccc2[nH]1,-5.2,3.7,/
CCCCc1nc(N2CCN(C(=O)C(C)(C)CCl)CC2)c2c(C)nn(-c3ccc(F)cc3)c2n1,-3.6,-4.2,-8.2
COc1ccc(C(=O)C=Cc2cccc(O)c2)cc1F,0.6,-1.7,22.7
CCOC(=O)C1CCCN(c2nc(CC(C)C)nc3sc4c(c23)CCCCC4)C1 (stereo unspecified),0.1,-0.4,-2.3
CCCCC(=O)Nc1cc([N+](=O)[O-])ccc1OC,-5.4,0.7,/
CCOC(=O)N1CCN(c2ccc(/C=C(\C#N)c3nc4ccccc4[nH]3)o2)CC1,-6.8,102.5*,/
Cc1cc([N+](=O)[O-])cc2c(N=NC(=O)COc3cccc(Br)c3)c(O)n(C)c12,0.2,-4.0,0.2
N#C/C(=C\c1ccc(N2CCCCC2)s1)c1cccc(Cl)c1,-1.5,28.2,/
CC(=O)NN1C(=O)/C(=C\c2ccc(O)cc2)SC1=S,-7.7,81.0*,-8.4
O=C(CCl)Nc1cc([N+](=O)[O-])ccc1Nc1ccc(F)cc1,-2.2,-5.9,57.5*
O=C(O)C1C2CC3C1C(=O)Oc1ccccc1C1c4sc(=O)[nH]c4SC2C13 (stereo unspecified),-4.0,15.3,13.7
SMILES,hcGAS inh,NPYLR7 agonist,mcGAS lum
COCCOc1ccc(NC(=O)N(C)C(C)C2(C)CC2)cn1 (stereo unspecified),-6.7,134.0*,-15.4
CCn1cc(C(CC(=O)NCc2ccc3c(c2)OCO3)c2cc(OC)cc(OC)c2)c2ccccc21 (stereo unspecified),3.0,2.9,0.6
COCCN(CCOC)C(=O)/C=C/c1cn(S(=O)(=O)c2cccc3ccccc23)c2ccccc12,-4.2,-5.6,-2.3
CC(=O)N1CCN(c2nc(C)cc(Nc3ccc(C)cc3)n2)CC1,-6.8,6.4,/
Cc1ccc(NC(=O)CSc2nc(=O)n3ccc(C)cc3n2)c(C)c1,0.6,1.9,-0.9
CC1=CC(C)C(C(=O)O)C(C(=O)O)C1 (stereo unspecified),-1.1,43.0*,-6.4
OC[C@H]1O[C@@H](n2cnc3c(NC4CCCC4)ncnc32)C(O)[C@H]1O (stereo partly specified),-0.6,20.4,-2.9
CCN1CCN(c2ccc(C(=O)C=Cc3ccc(O)c(OC)c3)cc2F)CC1,-8.0,92.9*,/
COc1cc(CCC(=O)Nc2cc(F)c(F)cc2NC(C)=O)cc(OC)c1,-15.4,-5.1,/
O=C(/C=C/c1ccccc1)c1ccc(O)cc1O,5.9,16.9,85.0*
CN(C)S(=O)(=O)c1ccc(C(=O)Nc2ccc3c(c2)C(=O)c2ccccc2C3=O)cc1,-2.2,19.6,104.5*
Brc1c(Br)c(Br)c2[nH]cnc2c1Br,19.1,4.0,16.3
COc1cccc(-c2nccn2C2CCCC2)c1OC(C)C(=O)O (stereo unspecified),-7.8,4.1,/
